Bioassay records: PubChem, several laboratories
Hits are enriched below; roughly 2.4% of the tested compounds scored in any of these assays.
Mcl1-Bid inh: Mcl-1/Bid interaction inhibition; Q07820; TR-FRET Mcl-1/Bid-Dy647 peptide binding, 1536-well; inhibition, % at 21.7 µM; 0.97% of 220,000 active; AID 1021;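 active = compounds that cut the binding signal by more than half at the single screening dose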;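 note: His-tagged Mcl-1 with europium anti-His antibody binding Bid BH3 peptide; 0% = Mcl-1 plus peptide wells and 100% = peptide-only wells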
Target sequence (Q07820 whole entry, looked up): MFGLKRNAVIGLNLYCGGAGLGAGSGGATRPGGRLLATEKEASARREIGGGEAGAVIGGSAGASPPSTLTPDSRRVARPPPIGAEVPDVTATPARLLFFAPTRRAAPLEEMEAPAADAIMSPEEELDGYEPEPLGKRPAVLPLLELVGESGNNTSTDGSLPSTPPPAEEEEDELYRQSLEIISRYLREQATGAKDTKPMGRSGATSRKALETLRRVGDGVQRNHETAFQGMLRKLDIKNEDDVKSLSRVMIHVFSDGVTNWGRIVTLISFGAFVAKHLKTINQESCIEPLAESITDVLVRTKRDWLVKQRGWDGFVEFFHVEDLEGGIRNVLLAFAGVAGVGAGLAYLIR
L929 necroptosis: blocks zVAD induced death of L929 cells. L929 zVAD necroptosis rescue, ATP luminescence, 24 h; with zVAD 60 µM. viability rescue, % at 10 µM. 0.38% of 220,000 active. AID 1377;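 active = activation, scaled between plate controls, above about 75%, limit read from the data; inactive = activation under that limit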;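 note: 0% = zVAD with DMSO and 100% = DMSO alone without zVAD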
Mcl1 Noxa PPI: Mcl-1/Noxa interaction inhibition. 1.5% of 220,000 active. TR-FRET Mcl-1/Noxa peptide binding, 2 h. inhibition, % at 21.7 µM. Q07820;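 active = compounds that cut the protein-peptide binding signal by more than 50% relative to plate controls in a single-dose test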;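 note: His-tagged Mcl-1 with rhodamine Noxa BH3 peptide and terbium anti-His antibody; 0% = Mcl-1 plus Noxa peptide wells and 100% = peptide-only wells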
Mcl-1 Bim block: human Bim-Mcl-1 interaction inhibition; Q07820; Bead-based flow cytometry, Bim peptide-Mcl-1 binding; inhibition, % at 10 µM; 0.1% of 190,000 active; in the data active = inhibition above about 40%;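 note: 0% = no compound tracer wells and 100% = peptide blocker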
MCL1-BIM inh: disrupts human MCL1 binding to BIM-BH3 peptide; Q07820; GST-MCL1 / FITC-Bim-BH3 fluorescence polarization; inhibition, % at 10.9 µM; 0.68% of 320,000 active;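 active = inhibition above the mean inhibition of all tested compounds plus 3 SD, set per campaign, cut at about 40% in these data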;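 note: 0% = DMSO wells and 100% = unlabeled Bim-BH3 peptide control; higher means more loss of mP so more displacement of Bim peptide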
TNF death inh: inhibitors of TNF-alpha induced necroptosis in Jurkat FADD-/- cells. Jurkat FADD-/- TNF necroptosis rescue, ATP luminescence, 24 h; 0 = TNF only, 100 = no-TNF cells. activation (protection from cell death), % at 10 µM. 0.068% of 220,000 active;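 active = activation, meaning protection from cell death, of at least 50% relative to plate controls; inactive = activation below 50%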;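 note: necroptosis triggered by 40 ng/mL TNF-alpha added together with compound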
* hit, by the source's call.

What do the screens show for `Cc1ccc(Sc2cc(C(=O)NCCN(C)C)c3ccccc3n2)cc1`?
MCL1-BIM inh: -2

How did Cn1ncc(S(=O)(=O)Cc2ccccc2)c(Cl)c1=O do in these assays?
Mcl1-Bid inh: -5; L929 necroptosis: -1; Mcl1 Noxa PPI: 68*; MCL1-BIM inh: 24; TNF death inh: -30

How did CCOc1ccc(C=Nc2cccc3ncccc23)cc1 do in these assays?
Mcl1-Bid inh: -42; L929 necroptosis: 1; Mcl1 Noxa PPI: 24; Mcl-1 Bim block: 0; MCL1-BIM inh: 9; TNF death inh: -11

What do the screens show for `CCCN(CCC)CCNC(=O)C1CC(=O)N(c2ccc(OC)cc2)C1c1ccc(OC)cc1` (stereo not given)?
Mcl1-Bid inh: 60*; L929 necroptosis: 1; Mcl1 Noxa PPI: 10; Mcl-1 Bim block: 0; MCL1-BIM inh: 3; TNF death inh: 0

What do the screens show for `CCOC(=O)N1CCN(c2cc(NCCC(=O)O)c3c4c(onc24)-c2ccccc2C3=O)CC1`?
Mcl1-Bid inh: -26; L929 necroptosis: 2; Mcl1 Noxa PPI: 73*; Mcl-1 Bim block: 27; MCL1-BIM inh: 33; TNF death inh: 1

What do the screens show for `CN(Cc1ccccc1)C(=O)C1CCN(Cc2ccc(F)cc2)CC1`?
Mcl1-Bid inh: 55*; L929 necroptosis: 1; Mcl1 Noxa PPI: 9; Mcl-1 Bim block: -2; MCL1-BIM inh: 7; TNF death inh: 7

How did CCc1ccc(-n2cc(-c3ccc([N+](=O)[O-])cc3)[nH]c2=S)cc1 do in these assays?
Mcl1-Bid inh: 13; L929 necroptosis: 0; Mcl1 Noxa PPI: 41; Mcl-1 Bim block: -6; MCL1-BIM inh: -39; TNF death inh: -1

Results for CCOC(=O)c1c(C)[nH]c(C2=NNC(=Nc3ccccc3)SC2)c1C ?
Mcl1-Bid inh: -54; L929 necroptosis: 6; Mcl1 Noxa PPI: 12; Mcl-1 Bim block: -5; TNF death inh: -6

How did COc1ccc(C2Nc3cccc4cccc(c34)N2)cc1 do in these assays?
Mcl1-Bid inh: -16; L929 necroptosis: 0; Mcl1 Noxa PPI: 31; Mcl-1 Bim block: 1; MCL1-BIM inh: 10; TNF death inh: -3

Results for C=CCSC1=Nc2sccc2C2=NC(=O)CN12 ?
Mcl1-Bid inh: 22; L929 necroptosis: 0; Mcl1 Noxa PPI: 56*; Mcl-1 Bim block: 0; MCL1-BIM inh: 18; TNF death inh: -2

What do the screens show for `OC(C#Cc1ccccn1)c1cccs1` (stereo not given)?
Mcl1-Bid inh: -13; L929 necroptosis: 0; Mcl1 Noxa PPI: 8; Mcl-1 Bim block: -4; MCL1-BIM inh: 44*; TNF death inh: -6

What do the screens show for `Cc1ccc(C(=O)Nc2cccnc2)cc1Cl`?
MCL1-BIM inh: 5

Results for CCCCN(C(=O)C(C)Oc1cccc(Cl)c1)c1c(N)n(CCC)c(=O)[nH]c1=O (stereo not given) ?
MCL1-BIM inh: -8

What do the screens show for `COc1ccc2nc(N3CCCCC3)c(C#N)cc2c1`?
Mcl1-Bid inh: 18; L929 necroptosis: 0; Mcl1 Noxa PPI: -7; Mcl-1 Bim block: -2; MCL1-BIM inh: 27; TNF death inh: 0

Results for O=[N+]([O-])c1ccc(-c2cn(-c3ccc(Cl)cc3)c(=S)[nH]2)cc1 ?
Mcl1-Bid inh: 68*; L929 necroptosis: 0; Mcl1 Noxa PPI: 90*; Mcl-1 Bim block: 13; MCL1-BIM inh: -3; TNF death inh: 0

How did O=C(Nc1nc(-c2ccco2)cs1)c1ccccc1 do in these assays?
Mcl1-Bid inh: 5; L929 necroptosis: 24; Mcl1 Noxa PPI: 54*; Mcl-1 Bim block: -1; MCL1-BIM inh: -3; TNF death inh: 0

Results for N#Cc1c(NCCCO)nc(-c2ccco2)c2c1CCCC2 ?
Mcl1-Bid inh: -12; L929 necroptosis: 1; Mcl1 Noxa PPI: 8; Mcl-1 Bim block: 1; MCL1-BIM inh: 11; TNF death inh: -1

How did COc1cccc(NC(C)(C)c2nnnn2-c2c(C)cccc2C)c1 do in these assays?
Mcl1-Bid inh: 52*; L929 necroptosis: -1; Mcl1 Noxa PPI: 36; MCL1-BIM inh: 5; TNF death inh: 0
